The source of these data is paper PMC7862700, “An all-to-all approach to the identification of sequence-specific readers for epigenetic DNA modifications on cytosine”.

Holding throughout (experiment): DAPPL (digital affinity profiling via proximity ligation, sequencing); 10 mM Tris-HCl pH 7.5, 50 mM NaCl, 1 mM DTT, 4% glycerol, room temperature, 30 min; GST-TFs on glutathione beads, 16-mer random dsDNA library, 0.1% formaldehyde crosslink after washing; high values mean tight binding
Common to all, as to conditions: protein: recombinant; tags: N-terminal GST; dsDNA, one strand shown

Test [1] deals with T1, FLI1 (Homo sapiens, UniProt Q01543 1-452).
T1 sequence: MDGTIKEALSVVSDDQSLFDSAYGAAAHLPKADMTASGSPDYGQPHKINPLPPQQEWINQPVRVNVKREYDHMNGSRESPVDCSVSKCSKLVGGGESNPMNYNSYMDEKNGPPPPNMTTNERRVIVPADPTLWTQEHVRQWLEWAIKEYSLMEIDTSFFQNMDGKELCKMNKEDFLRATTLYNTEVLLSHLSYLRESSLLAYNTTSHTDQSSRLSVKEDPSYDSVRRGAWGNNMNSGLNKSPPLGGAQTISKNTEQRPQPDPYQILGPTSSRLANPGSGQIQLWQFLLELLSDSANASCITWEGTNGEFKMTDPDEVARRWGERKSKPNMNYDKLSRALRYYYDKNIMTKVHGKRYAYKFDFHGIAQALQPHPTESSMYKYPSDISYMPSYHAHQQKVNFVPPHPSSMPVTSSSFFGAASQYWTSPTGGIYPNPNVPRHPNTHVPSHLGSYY
In a few lines: (§1)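 A tag-only sample was pooled with DNA-barcoded human transcription factors that had been expressed in yeast as GST fusions and captured on glutathione beads. The pools were incubated for 30 min at room temperature with 200 nmole of a random double-stranded 16-mer DNA library in Tris/NaCl/DTT/glycerol buffer, then washed, crosslinked with 0.1% formaldehyde, proximity-ligated (BsaI/T4 ligase, 1 h, 37 °C), PCR-amplified and sequenced on an Illumina NextSeq500. Binding signal is each hexamer's read frequency for a factor divided by its frequency for the tag-only sample.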

Test [2] deals with T2, ELK1 (Homo sapiens, UniProt P19419 1-428).
T2 sequence: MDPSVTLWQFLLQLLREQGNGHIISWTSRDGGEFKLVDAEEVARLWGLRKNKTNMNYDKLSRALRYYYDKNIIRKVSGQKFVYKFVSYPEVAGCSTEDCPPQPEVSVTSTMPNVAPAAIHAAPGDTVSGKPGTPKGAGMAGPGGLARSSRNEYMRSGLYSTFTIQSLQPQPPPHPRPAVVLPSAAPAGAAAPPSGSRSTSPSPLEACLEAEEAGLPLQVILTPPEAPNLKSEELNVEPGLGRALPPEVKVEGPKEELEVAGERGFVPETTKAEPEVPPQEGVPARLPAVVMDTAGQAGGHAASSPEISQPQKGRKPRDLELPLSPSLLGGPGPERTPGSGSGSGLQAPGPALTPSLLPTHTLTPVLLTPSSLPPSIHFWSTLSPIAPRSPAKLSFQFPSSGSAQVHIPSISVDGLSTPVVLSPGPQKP
The essentials: as §1

Test [3] deals with T3, GABPA (Homo sapiens, UniProt Q06546 1-454).
T3 sequence: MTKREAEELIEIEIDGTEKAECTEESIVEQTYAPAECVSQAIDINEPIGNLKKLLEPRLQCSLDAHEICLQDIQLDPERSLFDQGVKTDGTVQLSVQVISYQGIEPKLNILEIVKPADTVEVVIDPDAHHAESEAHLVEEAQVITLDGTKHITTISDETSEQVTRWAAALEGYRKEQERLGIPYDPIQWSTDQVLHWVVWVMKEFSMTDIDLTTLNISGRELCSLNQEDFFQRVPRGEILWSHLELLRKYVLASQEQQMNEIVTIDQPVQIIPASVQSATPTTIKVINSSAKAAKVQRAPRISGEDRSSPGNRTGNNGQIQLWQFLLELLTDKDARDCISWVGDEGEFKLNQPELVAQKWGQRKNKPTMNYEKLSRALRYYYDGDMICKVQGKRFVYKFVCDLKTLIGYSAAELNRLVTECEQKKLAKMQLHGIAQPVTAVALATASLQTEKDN
The essentials:
as §1

For test [4], the target named is T4, ERG (Homo sapiens, UniProt P11308 1-479).
T4 sequence: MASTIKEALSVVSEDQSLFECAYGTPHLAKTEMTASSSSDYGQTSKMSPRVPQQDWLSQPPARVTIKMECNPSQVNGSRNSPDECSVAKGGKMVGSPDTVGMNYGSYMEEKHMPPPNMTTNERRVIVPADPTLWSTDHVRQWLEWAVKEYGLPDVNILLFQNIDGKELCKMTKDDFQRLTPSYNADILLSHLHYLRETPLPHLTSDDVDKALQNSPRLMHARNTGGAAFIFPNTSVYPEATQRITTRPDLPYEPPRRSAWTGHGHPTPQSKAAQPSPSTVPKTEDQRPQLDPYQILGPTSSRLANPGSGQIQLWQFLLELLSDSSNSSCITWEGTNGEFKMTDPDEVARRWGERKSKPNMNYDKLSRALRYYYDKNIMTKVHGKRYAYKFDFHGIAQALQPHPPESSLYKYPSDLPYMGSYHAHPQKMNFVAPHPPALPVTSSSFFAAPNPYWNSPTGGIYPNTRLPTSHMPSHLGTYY
In a few lines:
as §1

For test [5], the target named is ELF1 (Homo sapiens, UniProt P32519 1-619). The essentials:
as §1

Test [6] has as its target T5, EHF (Homo sapiens, UniProt Q9NZC4 1-300).
T5 sequence: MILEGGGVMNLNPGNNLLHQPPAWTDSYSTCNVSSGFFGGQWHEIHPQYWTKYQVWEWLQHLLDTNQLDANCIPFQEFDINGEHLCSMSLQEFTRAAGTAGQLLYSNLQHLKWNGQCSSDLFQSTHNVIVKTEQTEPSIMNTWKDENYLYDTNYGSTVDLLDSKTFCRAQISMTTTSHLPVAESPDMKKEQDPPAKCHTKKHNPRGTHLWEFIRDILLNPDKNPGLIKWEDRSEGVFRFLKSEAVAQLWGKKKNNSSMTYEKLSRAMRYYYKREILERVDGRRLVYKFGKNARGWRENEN
In a few lines:
as §1

The target in test [7] is SPI1 (Homo sapiens, UniProt P17947 1-270). In a few lines:
as §1

Test [8] concerns the target SPIB (Homo sapiens, UniProt Q01892 1-262). In a few lines: as §1
Test [9] addresses T6, ELK3 (Homo sapiens, UniProt P41970 1-407).
T6 sequence: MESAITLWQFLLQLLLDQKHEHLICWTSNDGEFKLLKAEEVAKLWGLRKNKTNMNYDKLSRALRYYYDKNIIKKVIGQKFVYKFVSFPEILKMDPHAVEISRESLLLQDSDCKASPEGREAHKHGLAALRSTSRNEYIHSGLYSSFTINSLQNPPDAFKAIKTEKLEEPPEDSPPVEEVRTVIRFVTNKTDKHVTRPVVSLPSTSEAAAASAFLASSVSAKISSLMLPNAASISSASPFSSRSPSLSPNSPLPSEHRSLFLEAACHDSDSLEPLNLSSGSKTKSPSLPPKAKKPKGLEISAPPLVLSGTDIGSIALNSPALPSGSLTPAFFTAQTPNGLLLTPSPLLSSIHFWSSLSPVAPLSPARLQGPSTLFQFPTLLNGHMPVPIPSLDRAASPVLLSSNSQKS
The essentials: as §1

Test [10] concerns the target T7, FEV (Homo sapiens, UniProt Q99581 1-238).
T7 sequence: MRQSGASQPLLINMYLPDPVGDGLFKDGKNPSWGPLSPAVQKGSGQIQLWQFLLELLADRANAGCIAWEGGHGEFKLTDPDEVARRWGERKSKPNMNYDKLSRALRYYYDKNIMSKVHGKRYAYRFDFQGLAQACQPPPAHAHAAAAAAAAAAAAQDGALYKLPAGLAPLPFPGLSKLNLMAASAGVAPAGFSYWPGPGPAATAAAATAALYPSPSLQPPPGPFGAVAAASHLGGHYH
The essentials:
as §1

For test [11], the target named is ETV5 (Homo sapiens, UniProt P41161 1-510). The essentials: as §1
ETV5, sequence (P41161 whole entry): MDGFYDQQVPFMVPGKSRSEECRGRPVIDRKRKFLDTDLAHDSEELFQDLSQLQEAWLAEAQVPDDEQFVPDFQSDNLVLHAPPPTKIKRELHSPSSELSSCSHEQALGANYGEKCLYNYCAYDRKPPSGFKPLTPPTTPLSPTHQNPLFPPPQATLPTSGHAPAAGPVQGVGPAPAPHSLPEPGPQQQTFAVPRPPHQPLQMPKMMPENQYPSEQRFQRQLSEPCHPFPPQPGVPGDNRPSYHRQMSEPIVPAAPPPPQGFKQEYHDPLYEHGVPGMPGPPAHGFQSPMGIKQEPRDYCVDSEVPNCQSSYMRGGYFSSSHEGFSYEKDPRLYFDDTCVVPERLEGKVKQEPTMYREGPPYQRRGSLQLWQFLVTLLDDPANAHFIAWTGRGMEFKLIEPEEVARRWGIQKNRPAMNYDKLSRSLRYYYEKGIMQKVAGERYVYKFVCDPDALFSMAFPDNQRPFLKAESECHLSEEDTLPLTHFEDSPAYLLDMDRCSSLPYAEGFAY
Test [12] deals with T8, SPIC (Homo sapiens, UniProt Q8N5J4 1-248).
T8 sequence: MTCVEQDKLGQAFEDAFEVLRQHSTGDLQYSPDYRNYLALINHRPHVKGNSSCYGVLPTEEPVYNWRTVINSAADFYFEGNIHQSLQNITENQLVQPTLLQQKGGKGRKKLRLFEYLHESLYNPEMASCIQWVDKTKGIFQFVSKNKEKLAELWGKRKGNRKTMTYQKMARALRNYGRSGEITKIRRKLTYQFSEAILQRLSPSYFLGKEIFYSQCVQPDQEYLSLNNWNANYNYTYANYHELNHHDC
The essentials: as §1

The target of test [13] is ELF4 (Homo sapiens, UniProt Q99607 1-663). In a few lines:
as §1

Test [14] has as its target T9, ELK4 (Homo sapiens, UniProt P28324-2 1-405).
T9 sequence: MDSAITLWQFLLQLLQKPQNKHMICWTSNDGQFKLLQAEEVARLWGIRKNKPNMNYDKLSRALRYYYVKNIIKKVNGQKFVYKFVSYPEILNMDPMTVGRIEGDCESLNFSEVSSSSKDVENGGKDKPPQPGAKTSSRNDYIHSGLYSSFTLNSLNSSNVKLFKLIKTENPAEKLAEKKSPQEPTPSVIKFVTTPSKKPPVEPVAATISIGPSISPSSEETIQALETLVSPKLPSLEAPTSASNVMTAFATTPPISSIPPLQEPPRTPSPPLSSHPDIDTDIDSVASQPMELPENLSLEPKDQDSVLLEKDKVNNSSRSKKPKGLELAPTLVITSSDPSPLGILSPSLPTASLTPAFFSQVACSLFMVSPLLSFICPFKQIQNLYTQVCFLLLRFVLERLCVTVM
In a few lines:
as §1

Test [15] has as its target T10, ETV2 (Homo sapiens, UniProt O00321 1-342).
T10 sequence: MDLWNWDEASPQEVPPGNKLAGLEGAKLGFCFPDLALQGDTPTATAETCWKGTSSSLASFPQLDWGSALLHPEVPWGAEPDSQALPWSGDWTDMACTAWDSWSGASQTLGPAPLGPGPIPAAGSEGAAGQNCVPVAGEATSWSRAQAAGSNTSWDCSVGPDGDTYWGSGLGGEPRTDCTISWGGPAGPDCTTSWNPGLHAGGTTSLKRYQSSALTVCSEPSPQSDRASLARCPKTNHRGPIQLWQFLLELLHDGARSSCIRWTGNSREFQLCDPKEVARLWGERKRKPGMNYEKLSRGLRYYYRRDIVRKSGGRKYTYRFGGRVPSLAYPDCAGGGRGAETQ
The essentials:
as §1

The target of test [16] is T11, ELF3 (Homo sapiens, UniProt P78545 1-371).
T11 sequence: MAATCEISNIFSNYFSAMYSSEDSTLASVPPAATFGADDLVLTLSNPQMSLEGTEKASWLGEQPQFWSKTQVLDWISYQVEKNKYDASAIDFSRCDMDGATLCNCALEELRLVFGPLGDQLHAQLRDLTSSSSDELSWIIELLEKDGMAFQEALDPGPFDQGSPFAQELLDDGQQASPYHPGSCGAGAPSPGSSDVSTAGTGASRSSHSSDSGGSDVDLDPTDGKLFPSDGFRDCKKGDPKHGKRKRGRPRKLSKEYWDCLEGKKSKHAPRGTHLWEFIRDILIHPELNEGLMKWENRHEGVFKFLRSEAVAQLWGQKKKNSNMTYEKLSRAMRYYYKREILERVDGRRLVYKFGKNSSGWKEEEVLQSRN
The essentials: as §1

For test [17], the target named is ETV1 (Homo sapiens, UniProt P50549 1-477). The essentials: as §1
ETV1, sequence (P50549 whole entry): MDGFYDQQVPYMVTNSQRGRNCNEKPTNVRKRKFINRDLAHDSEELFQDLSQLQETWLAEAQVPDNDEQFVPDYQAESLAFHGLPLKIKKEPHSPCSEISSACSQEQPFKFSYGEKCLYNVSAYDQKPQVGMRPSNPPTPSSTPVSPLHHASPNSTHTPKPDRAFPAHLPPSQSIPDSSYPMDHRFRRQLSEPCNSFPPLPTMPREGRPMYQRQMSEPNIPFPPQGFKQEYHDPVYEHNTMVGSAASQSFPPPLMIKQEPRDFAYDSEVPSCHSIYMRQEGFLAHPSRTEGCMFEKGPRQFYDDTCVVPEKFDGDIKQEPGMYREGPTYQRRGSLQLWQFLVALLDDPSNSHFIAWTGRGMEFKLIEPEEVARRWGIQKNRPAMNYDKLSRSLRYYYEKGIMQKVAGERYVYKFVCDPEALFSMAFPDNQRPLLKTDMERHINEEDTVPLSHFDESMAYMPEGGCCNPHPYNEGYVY

SPIB, sequence (Q01892 whole entry): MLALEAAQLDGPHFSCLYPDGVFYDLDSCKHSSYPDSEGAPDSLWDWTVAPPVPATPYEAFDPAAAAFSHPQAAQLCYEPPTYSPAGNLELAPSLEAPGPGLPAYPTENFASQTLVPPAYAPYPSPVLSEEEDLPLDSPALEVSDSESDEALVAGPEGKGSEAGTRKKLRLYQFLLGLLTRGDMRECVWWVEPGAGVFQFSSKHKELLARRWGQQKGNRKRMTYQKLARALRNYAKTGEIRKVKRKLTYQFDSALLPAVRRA
ELF4, sequence (Q99607 whole entry): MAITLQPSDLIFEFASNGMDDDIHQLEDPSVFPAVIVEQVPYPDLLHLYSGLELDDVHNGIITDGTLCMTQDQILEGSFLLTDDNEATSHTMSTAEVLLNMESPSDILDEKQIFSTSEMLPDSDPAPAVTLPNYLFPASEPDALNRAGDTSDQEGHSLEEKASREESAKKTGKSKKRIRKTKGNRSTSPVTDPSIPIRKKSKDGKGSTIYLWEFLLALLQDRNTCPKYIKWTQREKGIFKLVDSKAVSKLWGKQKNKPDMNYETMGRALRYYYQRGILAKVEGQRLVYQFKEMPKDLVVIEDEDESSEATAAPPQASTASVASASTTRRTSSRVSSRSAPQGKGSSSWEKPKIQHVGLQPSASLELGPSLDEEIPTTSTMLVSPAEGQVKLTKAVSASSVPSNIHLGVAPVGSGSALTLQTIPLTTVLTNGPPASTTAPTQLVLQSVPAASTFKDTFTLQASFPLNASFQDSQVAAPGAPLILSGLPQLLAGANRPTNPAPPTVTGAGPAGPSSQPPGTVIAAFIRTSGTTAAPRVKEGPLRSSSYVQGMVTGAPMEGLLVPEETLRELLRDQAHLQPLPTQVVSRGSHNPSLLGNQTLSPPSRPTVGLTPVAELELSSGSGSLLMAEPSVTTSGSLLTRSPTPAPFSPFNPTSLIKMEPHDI
ELF1, sequence (P32519 whole entry): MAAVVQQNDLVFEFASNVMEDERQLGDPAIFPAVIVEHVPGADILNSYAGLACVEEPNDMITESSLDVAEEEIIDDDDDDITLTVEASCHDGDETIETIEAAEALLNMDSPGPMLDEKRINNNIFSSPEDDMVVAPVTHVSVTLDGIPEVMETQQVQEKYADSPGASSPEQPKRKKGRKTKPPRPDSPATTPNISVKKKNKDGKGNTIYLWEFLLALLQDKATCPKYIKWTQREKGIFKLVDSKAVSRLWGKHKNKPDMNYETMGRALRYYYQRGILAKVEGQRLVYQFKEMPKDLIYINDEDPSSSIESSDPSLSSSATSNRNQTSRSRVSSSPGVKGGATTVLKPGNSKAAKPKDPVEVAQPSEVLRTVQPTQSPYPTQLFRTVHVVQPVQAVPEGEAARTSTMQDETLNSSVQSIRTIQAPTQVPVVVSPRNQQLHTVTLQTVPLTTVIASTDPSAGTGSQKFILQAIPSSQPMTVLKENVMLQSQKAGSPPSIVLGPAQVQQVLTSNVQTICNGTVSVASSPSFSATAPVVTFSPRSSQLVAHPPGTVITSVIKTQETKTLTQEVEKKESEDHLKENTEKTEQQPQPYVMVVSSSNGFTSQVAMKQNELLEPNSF

In the case of TGCATG, the binding signal in [1] was 1.12 fold enrichment (6-mer frequency, TF over GST control); in test [2], 1.09 fold enrichment (6-mer frequency, TF over GST control); in test [3], 1.13 fold enrichment (6-mer frequency, TF over GST control); in test [4], 1.13 fold enrichment (6-mer frequency, TF over GST control); in [5], 1.15 fold enrichment (6-mer frequency, TF over GST control); in test [6], 1.15 fold enrichment (6-mer frequency, TF over GST control). In addition, the binding signal is 1.02 fold enrichment (6-mer frequency, TF over GST control) in test [7]; 1.14 fold enrichment (6-mer frequency, TF over GST control) in test [8]; 1.14 fold enrichment (6-mer frequency, TF over GST control) in test [9]; 1.04 fold enrichment (6-mer frequency, TF over GST control) in [10]; 1.15 fold enrichment (6-mer frequency, TF over GST control) in [11]; 1.27 fold enrichment (6-mer frequency, TF over GST control) in test [12]. The binding signal in [13] was 1.08 fold enrichment (6-mer frequency, TF over GST control); in test [14], 1.05 fold enrichment (6-mer frequency, TF over GST control); in test [15], 1.08 fold enrichment (6-mer frequency, TF over GST control); in test [16], 1.02 fold enrichment (6-mer frequency, TF over GST control); in test [17] it was 1.06 fold enrichment (6-mer frequency, TF over GST control).
